AmpC inh detg: blocks E. coli AmpC beta-lactamase in detergent assay; P00811; AmpC hydrolysis of nitrocefin, absorbance 480 nm, 0.01% Triton; Potency, µM (titrated, usually from 114 µM), usual class: inhibitors; actives 0.041% (n = 370,000); AID 485294; also: nearly all actives have a fitted effect of over 25% in size
Target sequence (P00811 whole entry, looked up): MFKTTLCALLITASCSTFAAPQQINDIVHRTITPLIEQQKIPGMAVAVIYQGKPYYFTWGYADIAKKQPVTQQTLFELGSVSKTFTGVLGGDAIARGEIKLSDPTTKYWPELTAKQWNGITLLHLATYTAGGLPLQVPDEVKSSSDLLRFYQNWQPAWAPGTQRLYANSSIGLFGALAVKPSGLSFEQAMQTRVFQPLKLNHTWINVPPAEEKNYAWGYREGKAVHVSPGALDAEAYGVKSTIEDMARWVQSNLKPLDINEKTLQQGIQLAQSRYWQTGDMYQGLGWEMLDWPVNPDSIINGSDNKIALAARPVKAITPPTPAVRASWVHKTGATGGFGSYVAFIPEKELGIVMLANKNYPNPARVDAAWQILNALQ
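AmpC (5.3 nM in the dispensed reagent) in 20 mM phosphate pH 7.0 with 0.01% (detergent screen) or 0.0001% Triton X-100 was preincubated with compounds for 15 min at room temperature. Nitrocefin was then added from an 800 uM solution, and hydrolysis was followed at 480 nm.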
NS1 function inh: influenza NS1 inhibition; Potency, µM (series often up to 46.1 µM); actives 0.4% (n = 270,000); AID 2326; calls by dose curve; also: actives are rising curves; nearly all actives have a fitted effect of over 50% in size
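Growth recovery, yeast-based: influenza A NS1 expressed in S. cerevisiae causes slow growth, and suppressors are detected by OD600. The parent strain without NS1 is used as positive control.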
Cycloheximide cs: affects cycloheximide protein synthesis inhibition readout, counter-screen; cell reporter, cycloheximide protein synthesis inhibition counterscreen; max response, %; actives 12% (n = 300,000); AID 2314; in the data active = max response mostly above about 13%, no sharp cut-off; inactive = mostly below about 14%; also: read at 38.3 µM for the half of the compounds with a filed dose
Shiga inhibitor: inhibitors of Shiga toxin in Vero cells | inhibition, % at 38.7 µM | AID 2315 | actives 9.2% (n = 290,000) | Vero cells, Shiga toxin protein synthesis inhibition reporter; in the data active = inhibition mostly above about 28%, no sharp cut-off; inactive = mostly below about 43%
AmpC no deterg: AmpC beta-lactamase inhibition without detergent. P00811. AmpC nitrocefin hydrolysis, absorbance 480 nm, 0.0001% Triton. Potency, µM (series often up to 57.1 µM), usual class: inhibitors. actives 0.52% (n = 330,000); also: nearly all actives have a fitted effect of over 20% in size
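20 mM phosphate pH 7.0 + 0.01% (detergent screen) or 0.0001% Triton X-100; 5.3 nM AmpC reagent; cpd preinc 15 min RT; nitrocefin (800 uM stock) to start; A480 q20 s × 4 min; Activity was normalised to no-enzyme and no-compound control wells.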
A number is an active result; - = inactive; ? = inconclusive; . = no result given; ! = not confirmed by another sample; [ ] = dose if it differs, or a comment. The full list was thinned out, with hits kept by preference. Unless noted, calls follow the shape of the dose curve; as a rule, active = well fitted curve in the direction sought with a large enough effect; inconclusive = small, poorly fitted or top-dose-only effect, or another doubt; inactive = no such curve, though single readings can be large; an effect the other way counts as inactive or inconclusive.

SMILES | AmpC inh detg | NS1 function inh | Cycloheximide cs | Shiga inhibitor | AmpC no deterg
O=C(N/N=C/c1cccs1)c1cncc(Br)c1 | - | . | - | - | -
COc1cc(CN2CCNC(=O)C2CC(=O)N(C)CCN2CCOCC2)cc(OC)c1 (stereo unspecified) | ? | - | - | - | -
CN(C)S(=O)(=O)c1ccc(C(=O)NCCOc2ccc(F)cc2)cc1 | - | - | 42.2 | 84.1 | -
Cc1oc(-c2cc(F)cc(F)c2)nc1CN1CCSCC1 | - | - | - | - | -
Cc1ccc2nc(NC(=O)c3ccccn3)sc2c1 | - | . | - | - | -
CCCCCn1c(C(Cc2ccccc2)NC(=O)COC)nc2ccccc21 (stereo unspecified) | ? | - | - | - | 1.3µM
Cc1cccc(N(CC(=O)NCCSCc2cccc(Cl)c2)S(=O)(=O)c2ccccc2)c1C | - | . | . | . | .
CC(C)c1ccc(NC(=O)c2cccnc2)cc1 | ? | - | 23 | - | -
Cc1ccc(-n2nc(C(=O)N(C)c3ccccc3Cl)c3c4ccccc4n(C)c3c2=O)cc1 | - | . | . | . | .
CCN(CC)S(=O)(=O)c1cccc(C(=O)N/N=C/c2cccc(O)c2O)c1 | - | - | 53 | 77 | -
Cc1ccc(Cn2ncn(-c3ccccc3)c2=O)cc1 | - | - | 19 | - | -
Cc1ccnc(NCc2ccc(Br)cc2)c1 | - | - | 38 | 35 | -
COc1ccccc1CNc1ncnc2onc(-c3ccc(Cl)cc3)c12 | - | . | . | . | .
ClCc1csc(N/N=C/c2cccs2)n1 | - | - | 17 | 39 | -
O=[N+]([O-])c1ccc(-c2cnc(SCc3ccccc3Cl)[nH]2)cc1 | - | - | 28.0 | 57.9 | -
O=C(COC(=O)Cc1ccc(S(=O)(=O)N2CCCCC2)s1)Nc1ccc2c(c1)OCO2 | ? | - | - | - | -
O=C(/C=C/c1ccc([N+](=O)[O-])s1)N1CCCCC1 | ? | . | 23.8 | - | -
Cc1cc(C(=O)N2CCN(S(C)(=O)=O)CC2)sc1-c1ccccc1 | - | - | - | - | -
O=[N+]([O-])c1cc(/C=N/N2CCCCC2)ccc1Cl | - | - | 17.7 | 72.1 | -
COc1ccc(C2CC(=O)N(CC(=O)NCC3CCCO3)c3ccccc3S2)cc1OC (stereo unspecified) | - | . | 24.6 | - | -
Cc1ccc2cc(C#N)c(SCC(=O)Nc3ccc4sc(C)nc4c3)nc2c1 | - | - | - | - | -
CC(=O)N1CC[C@H]2CC(=O)CC[C@@]21C | . | . | - | - | .
O=C(Cc1ccccc1)Nc1ccc2oc(-c3cccnc3)nc2c1 | - | - | - | 34 | -
CCN1CCN(C(c2ccc(OC)cc2)c2c(O)cc(C)n(CCOC)c2=O)CC1 (stereo unspecified) | - | . | . | . | .
O=C(N/N=C/c1cccs1)c1cccnc1 | - | - | - | - | -
SMILES | AmpC inh detg | NS1 function inh | Cycloheximide cs | Shiga inhibitor | AmpC no deterg
O=C(Cn1nc(Cc2cccnc2)c2ccccc2c1=O)Nc1ccc2c(c1)OCO2 | - | - | - | - | 10µM
Cc1ccc2nc(NC(=O)C3CCN(S(=O)(=O)c4cccs4)CC3)sc2c1 | - | - | - | - | -
O=C(Nc1ccccc1N1CCCCC1)C1CCN(C(=O)c2ccc(Cl)cc2)CC1 | - | . | . | . | -
COc1ccc2c(=O)c(-c3ccccc3)coc2c1 | ? | - | 52 | 84 | -
Cc1ccc(/C=N/NC(=O)c2ccco2)s1 | ? | - | 53.0 | 71.1 | -
COc1cccc(CN(C)C(=O)c2ccc(N3CCCC3)c([N+](=O)[O-])c2)c1 | - | - | - | - | -
N#Cc1c(-c2ccccc2)cc2nc3ccccc3n2c1N | - | - | 23.7 | - | -
O=C(NNc1nc2c(F)cc(F)cc2s1)C1=COCCO1 | - | . | - | - | -
O=C(NCCOC12CC3CC(CC(C3)C1)C2)c1cccc(Br)c1 | ? | - | - | - | -
C[C@@H](O)CNC(C)(C)CC(=O)N[C@@H]1CCc2ccccc2N(Cc2ccc(-c3ccccc3-c3nn[nH]n3)cc2)C1=O | . | . | - | - | .
Cn1c(-c2ccccc2)cc2c3no[n+]([O-])c3ccc21 | - | - | 27.5 | 68.0 | -
CCC(=O)Nc1cccc(C(=O)c2ccc(C)c(C)c2)c1 | - | - | - | - | -
Cc1cnc(C(=O)Nc2ccc3c(c2)CCC3)cn1 | ? | - | 39 | 82 | -
C=CCN1C(=O)N/C(=C/c2ccc(N3CCOCC3)o2)C1=O | ? | - | - | - | -
COc1cccc(NC(=O)CSc2nc3c(oc4ccccc43)c(=O)n2Cc2ccco2)c1 | - | . | . | . | .
CCC(=O)c1ccc2c(c1)OCCO2 | - | - | 13 | - | -
O=C1CCC(=O)N1OCCCOc1ccc(Br)cc1Cl | ? | - | 29.5 | - | -
O=C(CSc1nnc(-c2cccs2)o1)N1CCCCC1 | ? | - | 48 | 113 | -
CCN1CCN(Cc2ccc(NC(=O)Nc3ccc(SC)cc3)cc2)CC1 | ? | - | 44 | 58 | -
Cc1ccc(S(=O)(=O)N(C)C)cc1NC(=S)NC12CC3CC(CC(C3)C1)C2 | - | - | - | - | -
CN1CC(=O)Nc2ccccc2C1=O | - | - | - | - | -
Cc1ccc(C)c(OCc2cc(C(=O)NC3CCOC(C)(C)C3)no2)c1 (stereo unspecified) | ? | - | 56 | 85 | -
C=CCN(c1ccccc1C(=O)O)S(=O)(=O)/C=C/c1ccccc1 | - | - | - | - | -
COc1ccc2cc(C(=O)C3CCCN(C(=O)c4ccnn4C)C3)ccc2c1 (stereo unspecified) | - | - | - | 39 | -
CCC(C)NC(=O)c1ccc(CSCc2ccccc2Cl)o1 (stereo unspecified) | - | - | 23.2 | - | -
SMILES | AmpC inh detg | NS1 function inh | Cycloheximide cs | Shiga inhibitor | AmpC no deterg
CCCc1cc(=O)[nH]c(SCC(=O)Nc2nc3ccc(OCC)cc3s2)n1 | - | - | 14.4 | 51.9 | -
N[C@@H](CSCc1ccccc1)C(=O)O | . | - | . | . | .
Oc1ccc(/C=N/NC(=S)N2CCOCC2)cc1 | - | - | 30 | - | -
COc1ccc(OC)c(NC(=O)c2nc3ccccc3s2)c1 | ? | . | 31 | - | -
O=C(NCc1ccccc1F)c1ccc2ccccc2n1 | - | - | - | - | -
O=C(Cc1ccc(F)cc1)Nc1nc(-c2ccc(F)c(F)c2)cs1 | - | - | - | - | -
CCN(CC)S(=O)(=O)c1ccc(N2CCN(S(=O)(=O)c3ccccc3)CC2)nc1 | - | - | - | - | -
Cc1cccc(OCC(=O)Nc2ccc3c(c2)nc(CN2CCCCC2)n3C)c1 | - | - | 29 | - | -
CCCCNC(=O)CCn1c(=O)c2ccccc2n(Cc2cccc(Cl)c2)c1=O | - | . | . | . | .
Cc1ccc2cc(C#N)c(SCC(=O)N3CCCC3)nc2c1 | - | - | 22 | - | -
CC(=O)Nc1cccc(/C(C)=N/NC(=O)c2ccc(O)cc2)c1 | - | . | 31 | - | -
CC1CCN(C(=O)CSc2nnc(-c3cccs3)o2)CC1 | - | - | 45 | 63 | -
CC1CC(C)CN(CC(=O)c2ccc(OC(F)F)cc2)C1 (stereo unspecified) | - | - | 34 | 26 | -
